A word on the Inhibition: it is the change of the read-out against control, counted positive when it falls.

For one assay, the system named is Acinetobacter baumannii. Put plainly: Antibacterial activity against Acinetobacter baumannii ATCC 19606 (CO-ADD:GN_034); MIC in CAMBH media using NBS plates, by Resazurin F(560/590). The settings on record: Concentration 20 uM, ASSAY_TEST Inhibition of Bacterial Growth, detection method Resazurin, Fluorescence (ex560/em590), MEDIA CAMHB, plate type 384well, CORNING #3640, time 18 hr. In kind it is functional. A general note: Resazurin is reduced to fluorescent resorufin, in cell work by metabolically active cells.
Take `Cn1nc(N)c2ncc(C(Cl)(Cl)Cl)nc21`: the Inhibition is listed as -8.78%.
Turning to `CCOC(=O)Nc1ccc2[nH]c(-c3cscn3)nc2c1`, the Inhibition is on record as -19.41%.
Still for that read-out and setting: next, `O=C(O)c1ccccc1C(=O)Nc1ccccc1[N+](=O)[O-]`: 5.2%; `Cc1cccc(N2CCN(CC(O)COc3ccc(Cl)cc3)CC2)c1` (stereo not drawn): 4.97%.
For the compound `O=[N+]([O-])/C=C/c1cc2ccccc2[nH]1`, the Inhibition is recorded as -9.9%.
Regarding `c1ccc(Sc2ncnc3ccccc23)cc1`, the Inhibition is -14.3%.
As for `CCCCOc1ccc(Nc2cc(Cl)ccc2C(=O)O)cn1`, the Inhibition is listed as 0.16%.
As for `Cn1c(=O)c2c(nc(OCCc3ccccc3)n2C)n(C)c1=O`, the Inhibition was -9.02%.
Still for that read-out and setting: the value for `c1ccc(NN(Cc2ccncc2)c2ccccc2)cc1` was -18.1%; that for `Nc1ncnc2c1ncn2C=C=CCO` was 8.12%; that for `O=C1c2ccccc2C(=O)c2c(Nc3ccc(CCO)cc3)ccc(O)c21` was 1.68%.
On the same count and under the same terms, the value for `Cc1ccc(C#CC(C)(O)C(C)(C)C)cn1` (stereo not drawn) was 10.01%; that for `CCOc1cc2c(Cl)ncnc2c(OCC)c1OCC` was -8.17%; that for `O=C(NC1(N2CCOCC2)CC1)c1ccc(Cl)cc1` was -6.57%.
With `CS(=O)(=O)Oc1ccc(Br)c2cccnc12`, the Inhibition stood at 10.16%.
With `Cc1nnsc1C(=O)NCc1c(F)cccc1Cl`, the Inhibition is listed as -1.01%.
On the same count and under the same terms, the value for `Cc1cccc(NC2=C(C#N)C(=O)NC3(CCCC3)S2)c1` was -3%.
For `CCOC(=O)C(=O)C1C(=O)Nc2ccccc21` (stereo not drawn), the Inhibition was 4.6%.
On the same count and under the same terms, next, `C=CCNC(=S)NCC=C`: -8.96%; `C=CCOC(=O)/C=C\C(=O)NC(N)=O`: -11.84%.
As to `Cc1ccc(S(=O)(=O)N(C)C)cc1[N+](=O)[O-]`, the Inhibition is recorded as -5.08%.
Still for that read-out and setting: next, `COC(=O)C1CC(O)C(O)C(O)C1` (stereo not drawn): -10.09%.
Regarding `COc1c(NC=O)c2c(c([N+](=O)[O-])c1OC)C(=O)OC2`, the Inhibition is on record as 7.55%.
Turning to `CCCSc1ncnc2[nH]ncc12`, the Inhibition was -9.04%.
Still for that read-out and setting: the value for `CCCCOC(=O)c1cccnc1` was -6.99%; that for `Cc1cc(NC(=O)c2ccccc2)c(Cl)cc1N` was 13.32%.
On the same count and under the same terms, the value for `c1ccc(-c2nc(-c3ccccn3)nc(-c3ccccn3)n2)nc1` was 10.22%.
In the case of `Cc1c(C(C)(C(=O)O)c2c(C)n(C)c3ccccc23)c2ccccc2n1C`, the Inhibition is 7.57%.
Take `O=C1NC(=O)C2(CCc3ccccc32)N1` (stereo not drawn): the Inhibition is -7.84%.
For `Cn1ncc2c(Nc3ccc(Br)cc3)nc(Nc3ccc(Br)cc3)nc21`, the Inhibition is -7.92%.
On to `CC(C)(C)n1nc(C2CC2)cc1NC(=O)Nc1ccc(Cl)cc1`, for which the Inhibition stood at 11.57%.
On the same count and under the same terms, the value for `CC1(C)OC2C(CO)OC(n3cnc4c(S)ncnc43)C2O1` (stereo not drawn) was -15.97%; that for `CC1CO/C(=C2\C(=O)OCC2C)C1` (stereo not drawn) was -14.17%.
Same read-out and setting: the value for `Cl.O=C(O)c1ccc(NCc2nc3ccccc3[nH]2)cc1` was -0.88%; that for `CCCC1OC(c2cc3c(cc2Cl)OCO3)OCC1CC` (stereo not drawn) was -17.34%.
Regarding `CC(C)(C)NC(=O)c1ccc(C(=O)NC(C)(C)C)cc1`, the Inhibition is listed as -9.96%.
In the case of `Cc1nc2ccccc2nc1N1CCCC1`, the Inhibition is recorded as -3.73%.
`Oc1cc(-c2nn[nH]n2)nc(O)n1`: the Inhibition is recorded as -5.46%.
On the same count and under the same terms, the value for `CC1=C2C3OC(=O)C(C)C3CCC2(C)C=C(Cl)C1=O` (stereo not drawn) was -5.14%.

The next assay concerns Escherichia coli. The assay can be described thus: Antibacterial activity against Escherichia coli ATCC 25922 (CO-ADD:GN_001); MIC in CAMBH media using NBS plates, by Resazurin F(560/590). Particulars: Concentration 20 uM, ASSAY_TEST Inhibition of Bacterial Growth, detection method Resazurin, Fluorescence (ex560/em590), MEDIA CAMHB, plate type 384well, CORNING #3640, time 18 hr. In kind it is functional.
`Cn1nc(N)c2ncc(C(Cl)(Cl)Cl)nc21`: the Inhibition worked out at 5.5%.
On the same count and under the same terms, the value for `CCOC(=O)Nc1ccc2[nH]c(-c3cscn3)nc2c1` was 13.31%; that for `O=C(O)c1ccccc1C(=O)Nc1ccccc1[N+](=O)[O-]` was 12.47%; that for `Cc1cccc(N2CCN(CC(O)COc3ccc(Cl)cc3)CC2)c1` (stereo not drawn) was 5.23%.
On the same count and under the same terms, the value for `O=[N+]([O-])/C=C/c1cc2ccccc2[nH]1` was 9.79%.
On the same count and under the same terms, the value for `c1ccc(Sc2ncnc3ccccc23)cc1` was 12.91%; that for `CCCCOc1ccc(Nc2cc(Cl)ccc2C(=O)O)cn1` was 4.02%.
Consider `Cn1c(=O)c2c(nc(OCCc3ccccc3)n2C)n(C)c1=O`, for which the Inhibition is listed as 8.83%.
The same measure, in the same setting: the value for `c1ccc(NN(Cc2ccncc2)c2ccccc2)cc1` was 6%; that for `Nc1ncnc2c1ncn2C=C=CCO` was -2.59%.
For `O=C1c2ccccc2C(=O)c2c(Nc3ccc(CCO)cc3)ccc(O)c21`, the Inhibition is recorded as 9.39%.
Take `Cc1ccc(C#CC(C)(O)C(C)(C)C)cn1` (stereo not drawn): the Inhibition worked out at 1.4%.
The same measure, in the same setting: next, `CCOc1cc2c(Cl)ncnc2c(OCC)c1OCC`: 3.68%.
In the case of `O=C(NC1(N2CCOCC2)CC1)c1ccc(Cl)cc1`, the Inhibition is given as -5.43%.
With `CS(=O)(=O)Oc1ccc(Br)c2cccnc12`, the Inhibition was determined as 3.51%.
`Cc1nnsc1C(=O)NCc1c(F)cccc1Cl`: the Inhibition is -7.07%.
As for `Cc1cccc(NC2=C(C#N)C(=O)NC3(CCCC3)S2)c1`, the Inhibition is listed as -9.49%.
The same measure, in the same setting: the value for `CCOC(=O)C(=O)C1C(=O)Nc2ccccc21` (stereo not drawn) was -3.33%.
The same measure, in the same setting: the value for `C=CCNC(=S)NCC=C` was 3.32%; that for `C=CCOC(=O)/C=C\C(=O)NC(N)=O` was 0.88%.
Still for that read-out and setting: the value for `Cc1ccc(S(=O)(=O)N(C)C)cc1[N+](=O)[O-]` was -0.42%.
As for `COC(=O)C1CC(O)C(O)C(O)C1` (stereo not drawn), the Inhibition came to 12.92%.
`COc1c(NC=O)c2c(c([N+](=O)[O-])c1OC)C(=O)OC2`: the Inhibition was determined as 3.05%.
On the same count and under the same terms, the value for `CCCSc1ncnc2[nH]ncc12` was 5.02%.
As for `CCCCOC(=O)c1cccnc1`, the Inhibition is reported as 12.49%.
Same read-out and setting: next, `Cc1cc(NC(=O)c2ccccc2)c(Cl)cc1N`: 3.07%; `c1ccc(-c2nc(-c3ccccn3)nc(-c3ccccn3)n2)nc1`: -0.02%; `Cc1c(C(C)(C(=O)O)c2c(C)n(C)c3ccccc23)c2ccccc2n1C`: 2.78%.
Same read-out and setting: next, `O=C1NC(=O)C2(CCc3ccccc32)N1` (stereo not drawn): 5.32%.
Same read-out and setting: next, `Cn1ncc2c(Nc3ccc(Br)cc3)nc(Nc3ccc(Br)cc3)nc21`: 12.54%; `CC(C)(C)n1nc(C2CC2)cc1NC(=O)Nc1ccc(Cl)cc1`: -11.06%.
`CC1(C)OC2C(CO)OC(n3cnc4c(S)ncnc43)C2O1` (stereo not drawn): the Inhibition worked out at 11.94%.
As for `CC1CO/C(=C2\C(=O)OCC2C)C1` (stereo not drawn), the Inhibition is given as 10.92%.
Still for that read-out and setting: the value for `Cl.O=C(O)c1ccc(NCc2nc3ccccc3[nH]2)cc1` was -3.07%; that for `CCCC1OC(c2cc3c(cc2Cl)OCO3)OCC1CC` (stereo not drawn) was 11.31%.
Still for that read-out and setting: next, `CC(C)(C)NC(=O)c1ccc(C(=O)NC(C)(C)C)cc1`: 2.15%.
On the same count and under the same terms, the value for `Cc1nc2ccccc2nc1N1CCCC1` was 4.2%; that for `Oc1cc(-c2nn[nH]n2)nc(O)n1` was 13.37%.
As to `CC1=C2C3OC(=O)C(C)C3CCC2(C)C=C(Cl)C1=O` (stereo not drawn), the Inhibition is recorded as -9.28%.
